Assay outcomes as filed in PubChem.
The entries come from a sample that favours hits as a whole.
Tgondii IFNg: T. gondii growth inhibition under IFN-gamma; Toxoplasma gondii growth in IFN-gamma-treated host cells; stronger effect = lower value; 3.8% of 69,000 active; activity change, negative = inhibition, % (test concentration not listed); in the data active = activity change below about -70%, passing the limit was not always enough;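 note: host cells are HeLa cells infected with Toxoplasma gondii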
Numbers without * were called inactive; i = inactive; ! = a repeat was not active.

SMILES | Tgondii IFNg
O=C(Sc1ccc(Cl)cc1Cl)c1csc(-c2ccc3nonc3c2)n1 | -1.8
Cc1cc(C(=O)N2CCC3(CC2)CC(=O)N(C)c2ccccc23)n[nH]1 | -0.3
CCOC(=O)c1[nH]c(C)c(S(=O)(=O)NC2CCCCNC2=O)c1C (stereo not given) | -95.1*
Cc1c(C(=O)N2CCCC3(CC2)CN(C)C(=O)O3)sc2ccccc12 (stereo not given) | -2.8
C=CCN1CC2(CCN(Cc3nccn3C)CC2)OCC1=O | 0.2
CC(C)c1nnsc1CN1Cc2ncccc2C1=O | -13.4
O=C(c1ccn[nH]1)N1CCC(c2cc3nc(-c4cccs4)cc(C(F)(F)F)n3n2)C1 (stereo not given) | -46.4
O=C(Cn1ncc2c(N3CCN(c4ccccn4)CC3)ncnc21)NC1CC1 | 67.2
CSc1scc(-c2ccc(Cl)cc2)c1C#N | -90.9*
COc1ccc(-c2n[nH]c(=S)n2Cc2ccccc2)cc1 | 52.7
COc1nccnc1-c1ccc2c(c1)OCO2 | 10.4
Cc1ccc(NC(=O)Cn2c(=O)cc(C(=O)N3CCc4ccccc4C3)c3ccccc32)cc1F | -48.1
CSc1cccc(NC(=O)N2CCC3(CC2)Nc2cc(F)ccc2-n2cccc23)c1 | i
CC1COC2(CCN(C(=O)c3cccn3C)CC2)C1 (stereo not given) | 56.7
Cc1cc(C)cc(C(=O)NCCc2sc(-c3ccc(F)cc3)nc2C)c1 | -77.2*
COc1ccc(OC)c(S(=O)(=O)Oc2ccccn2)c1 | 30.0
COc1ccccc1C(=O)Nc1cccc(-n2cnnc2)c1 | -7.8
CC1CCN(c2ncnc3c2cnn3CC(=O)NCc2ccccc2Cl)CC1 | -94.8*
Cc1ccc(CNC(=O)CN2C(=O)CCc3cc(S(=O)(=O)N4CCC(C)CC4)ccc32)cc1 | -6.3
O=c1cc(-c2ccccc2)c2cc(Cl)c(O)cc2o1 | -0.8
Cc1ccccc1-n1cc(-c2ccnc(NC3CCNCC3)n2)cn1 | -25.8
COc1ccc(CC(=O)Nc2ccc(-c3nc(-c4cc(C)ccc4C)co3)cc2)cc1 | -11.1
COC(=O)c1c(NCc2cccc(OC)c2)c2cccc(Cl)c2[nH]c1=O | -47.5
O=C(c1ccc(Br)cc1)N1CCc2c([nH]c3ccccc23)C1c1ccccc1 (stereo not given) | -47.7
CCCCNC(=O)c1nc(Nc2ccccc2)c2ccccc2n1 | -44.1
SMILES | Tgondii IFNg
COc1cc(C)c(-c2ccc(Cn3ccnc3)cn2)c(C)c1 | 29.0
COc1cc(Nc2ccnc3cc(Cl)ccc23)c(C(=O)O)cc1OC | -2.7
COC(=O)c1c(NCCc2c[nH]c3ccccc23)c2cc(Cl)ccc2[nH]c1=O | -114.8*
CC(=O)NCC(=O)N1[C@@H]2CC[C@H]1c1ccc(Nc3ncc(C(F)(F)F)c(NC4CCC4)n3)cc12 | -73.9*
CCOc1cc(CNC(=O)c2nc(N3CCOCC3)c3ccccc3n2)ccc1OC | -20.1
COC(=O)c1c(NCc2ccc3c(c2)OCO3)c2ccc(F)cc2[nH]c1=O | 48.0
O=C(CC1C(=O)NCCN1CCc1ccccc1)NC1(CO)CCCC1 (stereo not given) | -11.8
O=C(CCCc1ccccc1)NCCc1csc(-c2ccccc2)n1 | i
O=C(O)c1ccccc1 | 12.0
O=C(CN=C1NS(=O)(=O)c2ccccc21)NCc1nnc2n1CCCCC2 | 1.4
COCc1cnc2n1CCN(C(=O)c1ccsc1)C2C (stereo not given) | 36.5
Cc1cc(-c2ccc3c(c2)OCCO3)cnc1N | 75.2
CCN1c2cc(C)ccc2-n2cccc2C12CCN(S(=O)(=O)Cc1ccccc1)CC2 | -67.0
C=CCn1c(=O)c(C(=O)Nc2ccccc2OCC)c(O)c2ccccc21 | 11.7
Cc1nc(CN2Cc3ccnn3CC(C(=O)N(C)C)C2)cs1 (stereo not given) | -1.8
COc1cccc(C#Cc2ccc3c(c2)O[C@@H](CN(C)C(=O)CN2CCOCC2)[C@@H](C)CN([C@H](C)CO)S3(=O)=O)c1 | -42.0
O=C(NCc1cccc(-n2cccn2)c1)c1ccc(=O)[nH]c1 | 1.8
Cc1ccc(S(=O)(=O)Nc2ccc3c(c2)C(=O)N([C@@H](C)CO)C[C@@H](C)[C@@H](CN(C)S(=O)(=O)c2cccs2)OCCCC[C@@H](C)O3)cc1 | -99.3*
Cc1cc(C(=O)Nc2ccc3c(c2)CCC(=O)N3)no1 | 31.0
CCn1nc(C)c(NC(=O)CN2CCCC(Oc3ccc(F)cc3)C2)c1C (stereo not given) | -5.5
COc1cccc2c1OCCCN(C(=O)c1c(C)cc(=O)oc1C)C2 | -16.2
COCCN1CCCc2sc(C(=O)N(C)C)nc21 | 1.7
O=S1(=O)c2ccccc2O[C@H]2CCN(Cc3ccc(Cl)cc3)CC[C@H]2N1CC1CC1 | -88.9*
Cc1ccccc1OCC1CCCN(C(=O)C2CCCN(CCc3ccccn3)C2)C1 (stereo not given) | 10.5
CNCCCC12CCC(c3ccccc31)c1ccccc12 | -78.6*!
SMILES | Tgondii IFNg
CCOc1ccc(C(=O)N2CCC3(CC2)Nc2ccccc2-n2cccc23)cc1 | 6.0
Cc1ccc(Sc2ncnc3ccsc23)cc1 | 46.0
CC(C)OCCCNC(=O)c1nc(-c2ccc(Cl)cc2)n2c1CCCCC2 | -47.3
CC1CCN(CC(C)(C)NC(=O)c2cc(-c3ccncc3)c3cnccc3n2)CC1 | -14.0
O=C(NC1CCCCC1)N1C[C@@H]2N[C@H](C1)C2c1ccc(-c2ccc(F)cc2)cc1 (stereo not given in full) | -76.7*!
Cc1ccccc1C(=O)N1C[C@@H]2C(CN)[C@@H]2C1 (stereo not given in full) | -62.7
Cc1ccc(NC(=O)c2ccc(CN3CCN(C)CC3)cc2)cc1Nc1nccc(-c2cccnc2)n1 | -37.7
O=C(c1ccc(N2CCC(NCc3cccc(Cl)c3)CC2)cc1)N1CCCC(CO)C1 (stereo not given) | 5.5
Cc1cc(C)n(-c2cc(C(=O)N3CCC(c4ncc(C(N)=O)c(C)n4)C3)ccc2F)n1 (stereo not given) | 27.9
COc1ccc(C(=O)N2CCc3c([nH]c4ccccc34)C2c2ccc(SC)cc2)cc1 (stereo not given) | -104.6*
CO[C@H]1CC(O[C@@H]2/C(C)=C/C[C@@H]3C[C@@H](C[C@]4(CC[C@H](C)[C@@H](C5CCCCC5)O4)O3)OC(=O)[C@@H]3C=C(C)/C(=N/O)[C@H]4OC/C(=C\C=C\[C@@H]2C)[C@]43O)O[C@@H](C)C1O (stereo not given in full) | -79.6*
CC(C)(C)c1[nH]ncc1CN1CCC(C(NC(=O)Cc2ccccc2)c2ccccn2)CC1 (stereo not given) | -49.4
CC(C)(C)n1nc(-c2cccc3ccccc23)c2c(N)ncnc21 | -76.0*!
O=C1Cc2c([nH]c3ccc(Br)cc23)-c2ncccc2N1 | -6.6
COCCC(=O)N1CCc2nc(N3CCOCC3)nc(NC(C)C)c2C1 | 30.5
c1ccc(-c2cc3ncnc(N4CCSCC4)c3s2)cc1 | -98.7*
COc1ccc(S(=O)(=O)N2CCC3(CCCN(CC4CCOCC4)C3)C2)cc1 (stereo not given) | -19.4
CSCCCN1CCCCC1c1ccccn1 (stereo not given) | 87.6
CN(C)C[C@@H]1CC2CN(C(N)=O)CCC2N1c1nccs1 (stereo not given in full) | 146.9
O=C(NCC1CCNCC1)Nc1nncs1 | -0.7
COc1cccc(CCN2C[C@@H]3CCN(C(=O)c4cnc(C)cn4)CC[C@H]3S2(=O)=O)c1 | 9.0
CCCCOc1ccc(C(=O)CCN(CC)CC)cc1 | 68.9
CCOc1ccc(-c2nc(Cn3ccn4nc(-c5ccc6c(c5)OCO6)cc4c3=O)c(C)o2)cc1OC | 53.6
CC(C)c1noc(-c2cc(=O)n(CC(=O)Nc3ccc(F)c(F)c3)c3ccccc23)n1 | 28.2
Cc1ccc(Nc2ncnc3c2CCN(C(=O)CN(C)C)CC3)cc1 | 4.4
CC(=O)Nc1nc(C)c(-c2ccc(Cl)c(S(=O)(=O)NCCO)c2)s1 | -80.7*
CCc1c(C)sc2ncnc(-c3ccc(S(C)(=O)=O)cc3)c12 | 3.3
COCCN1C(=O)CCc2cc(NS(=O)(=O)c3cccs3)ccc21 | -3.1
CCc1oc2c(Cl)cc(-n3cnnc3)cc2c1C | -85.1*
